Sampled rows, rich in hits. Any-hit rate of the full collection: about 4.2%.
NLRP3 yeast inh = inhibitors of NALP3 inflammasome in yeast; 330,000 tested, 0.39% active; inhibition, % at 10 µM; Yeast reconstituted NLRP3/ASC/caspase-1, beta-gal luminescence, 24 h;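 active = inhibition of 50% or more; inactive = inhibition below 50%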;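 also: plate controls were induced DMSO wells for no effect and uninduced yeast grown without galactose for full effect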
tim10-1 inh = growth inhibitors of tim10-1 mutant yeast | S. cerevisiae tim10-1 ts strain growth, BacTiter-Glo, 24 h | inhibition, % at 20 µM | 330,000 tested, 2.2% active | AID 463190;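 active = inhibition of at least 40%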;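 also: mutant grown at 25 °C; 0% = DMSO wells with yeast and 100% = wells holding no yeast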
NALP1 inh = NALP1 inhibition; S. cerevisiae NALP1/ASC/caspase-1 growth, X-gal OD620, 72 h; inhibition, % at 10 µM; 280,000 tested, 0.61% active; AID 2071; in the data active = inhibition mostly above about 24%, no sharp cut-off; inactive = mostly below about 32%
TIM10 inh = growth inhibitors of TIM10 yeast strain; S. cerevisiae TIM10 strain growth, BacTiter-Glo luminescence, 24 h; inhibition, % at 10 µM; 330,000 tested, 1.4% active; AID 463195;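 active = inhibition of 40% or more at the single tested concentration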;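 also: wild-type TIM10 isogenic control strain grown at permissive 25 °C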
V-ATPase pH = regulators of yeast V-ATPase proton transport; S. cerevisiae, pHLuorin cytosolic pH fluorescence; response, % at 10 µM; 350,000 tested, 0.37% active; in the data active = response mostly above about 7.3%, no sharp cut-off; inactive = mostly below about 5.4%; also: actives read high
tim23-1 inh = growth inhibitors of tim23-1 mutant yeast | S. cerevisiae tim23-1 growth, BacTiter-Glo luminescence, 24 h | inhibition, % at 20 µM | 330,000 tested, 1.3% active | AID 463212;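 active = growth inhibition of the mutant yeast at or above 50%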;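 also: temperature-sensitive mutant grown at 25 °C; plate controls were DMSO-treated mutant yeast for no effect and medium wells lacking yeast for full effect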
tim10 confirm = TIM10 yeast growth inhibition, confirmed. shares compounds with TIM10 inh. S. cerevisiae tim10 strain growth, BacTiter-Glo luminescence, 24 h. inhibition, % at 10 µM. 4,600 tested, 63% active. AID 463215;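 active = inhibition of yeast growth at or above a set limit in either of two replicates at 10 µM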;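 also: this counterscreen used the strain with wild-type TIM10; 0% = yeast with DMSO and 100% = medium wells lacking yeast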
tim23-1 conf = tim23-1 yeast growth inhibition, confirmed; shares compounds with tim23-1 inh; inhibition, % at 20 µM; 4,400 tested, 83% active; S. cerevisiae tim23-1 growth, BacTiter-Glo luminescence, 24 h;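 active = inhibition above about 39% in either of two replicate wells at 20 µM, limit read from the data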;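 also: temperature-sensitive tim23-1 mutant grown at 25 °C; 0% = DMSO wells with yeast and 100% = medium wells without yeast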
Active calls of the source: *; x = no result shown.

SMILES | NLRP3 yeast inh | tim10-1 inh | NALP1 inh | TIM10 inh | V-ATPase pH | tim23-1 inh | tim10 confirm | tim23-1 conf
CC(C)(C)NC(=S)NC(=O)C12CC3CCC(CC(C3)C1)C2 | 24.0 | 35.6 | 42.4 | 44.8* | 0.4 | 50.1* | -12.2 | 59.4*
O=C(Nc1ccc(Cl)c(S(=O)(=O)Nc2ccccc2Cl)c1)c1cccs1 | -8.6 | 32.6 | 32.0 | 44.7* | -3.1 | 52.9* | 46.0* | 69.0*
Cc1ccccc1-c1noc(-c2ccc(O)cc2)n1 | 21.4 | 30.5 | 29.3 | 48.2* | -1.4 | 87.7* | 61.5* | 73.2*
Cc1noc(C(=O)Nc2sc3c(c2C#N)CCC3)c1Cl | 21.3 | 8.6 | 22.4 | 0.1 | 2.8 | 18.3 | x | x
Cc1ccnc2c1ccc1c(C)ccnc12 | 35.4 | 35.4 | x | 50.0* | 3.7 | 70.9* | -28.2 | 59.7*
CCOC(=O)CSc1c(-c2cccs2)[nH]c2ccccc12 | 7.7 | 31.4 | 19.8 | 48.7* | 3.2 | 54.6* | -17.2 | 52.0*
Oc1c(Br)cc(Br)cc1CNc1ccccn1 | 45.9 | 17.8 | -3.8 | 51.3* | 2.7 | 67.5* | 20.5 | 73.7*
CCCCn1c(N)c(N(Cc2ccccc2OC)C(=O)c2cc(=O)[nH]c3ccccc23)c(=O)[nH]c1=O | 17.8 | 20.3 | x | -5.7 | -0.8 | -4.4 | x | x
O=S(=O)(NCC1CCCO1)c1cc(Cl)ccc1Br (configuration not stated) | -19.7 | 15.2 | 5.8 | 16.3 | 1.0 | 12.2 | x | x
O=C(NCc1ccc2c(c1)OCO2)c1ccc(Cl)c(S(=O)(=O)N2CCOCC2)c1 | 8.5 | 2.7 | 13.2 | -7.3 | 1.5 | 9.3 | x | x
Cc1cc(=O)oc2cc(OCc3ccc(C(=O)N4CCN(c5ccc([N+](=O)[O-])cc5)CC4)cc3)ccc12 | x | x | 35.8 | x | -0.6 | x | x | x
O=C(NC(=S)NNC(=O)c1ccccc1O)c1ccccc1 | 46.5 | 11.2 | 3.2 | 48.5* | 1.3 | 61.5* | 42.3* | -28.3
O=C(Nc1ccc2c(c1)CCC2)c1cccs1 | 39.6 | 33.9 | -21.2 | 45.4* | -4.4 | 53.4* | 34.9* | 49.2*
O=C(Nc1cccc(OCC(=O)N2CCOCC2)c1)c1cccc([N+](=O)[O-])c1 | 5.7 | 1.8 | -4.8 | -5.3 | -2.3 | 3.2 | x | x
COc1cc2c(cc1OC)CN(c1ccc([N+](=O)[O-])cc1C#N)CC2 | 4.6 | 2.6 | 13.8 | 7.4 | -3.1 | 22.8 | x | x
Cn1c(SCc2ccc(Br)cc2)nnc1-c1cccs1 | 42.7 | 36.7 | -2.6 | 56.7* | -3.6 | 56.6* | 29.7* | 61.4*
Oc1ccccc1-c1nc(NC2CCCC2)c2ccccc2n1 | 0.6 | 29.6 | 24.3 | 44.0* | 1.4 | 64.4* | 35.1* | 57.5*
Cc1ccc(C(=O)NNC(=S)NC(=O)c2ccco2)cc1 | 24.4 | -5.6 | -9.1 | 25.8 | 2.1 | -1.1 | x | x
COc1ccccc1C1CCN(c2cc(O)ccc2[N+](=O)[O-])CC1 | 26.4 | 36.5 | 33.0 | 47.6* | 2.4 | 59.8* | 42.9* | 59.5*
C/C(=N\NC(N)=O)C1CC(CC(C)C)C(=O)O1 (configuration not stated) | 7.2 | 6.6 | -10.2 | 0.4 | -3.1 | 1.7 | x | x
CCOc1cc(-c2noc(CCCC(N)=O)n2)cc(Br)c1OC | 5.4 | 14.8 | 31.8 | 5.3 | -1.2 | 23.6 | x | x
COc1ccc(NC(=O)Cn2nc(C(F)(F)F)c3c2CCCC3)c(OC)c1 | 15.2 | 11.2 | 15.6 | 10.7 | -0.7 | 7.8 | x | x
O=C(Nc1ccc(-c2cn3ccsc3n2)cc1)C1CCCC1 | 30.9 | 26.1 | 0.8 | 59.2* | 4.5 | 56.9* | 49.8* | 69.1*
COc1ccc(NC(=O)c2cc(-c3ccc4c(c3)OCO4)on2)cc1 | -1.2 | -2.4 | 12.7 | -12.1 | 5.8 | -10.1 | x | x
O=C(N/N=C/c1ccccc1O)c1ccc2c(c1)OCO2 | 14.7 | 30.8 | 0.4 | 50.5* | -3.0 | 66.8* | 43.1* | 74.2*
SMILES | NLRP3 yeast inh | tim10-1 inh | NALP1 inh | TIM10 inh | V-ATPase pH | tim23-1 inh | tim10 confirm | tim23-1 conf
O=S(=O)(Nc1ccc2oc(-c3ccccc3)nc2c1)c1ccccc1 | 25.8 | 36.6 | -5.3 | 45.4* | -1.7 | 73.8* | 36.5* | 65.8*
Cc1nn(C)cc1C(C)NC(=O)c1cc(COc2cccc3cnccc23)on1 (configuration not stated) | -4.8 | -10.1 | 21.5 | -4.3 | -0.6 | -1.3 | x | x
Cc1ccc(N2C(=O)CC(Cc3cc(C)cc(C)c3)C2=O)cc1 (configuration not stated) | 21.9 | 3.3 | 4.0 | 12.9 | -4.2 | 17.7 | x | x
CCCOc1ccc(C(=O)Nc2ccc(Cl)cn2)cc1 | 35.6 | -6.5 | -5.0 | -14.2 | 3.3 | 5.7 | x | x
O=S(=O)(Cc1ccccc1)c1cnc2ccccc2n1 | 24.7 | 15.5 | 12.4 | 0.2 | -4.9 | 4.1 | x | x
Oc1c(Br)cc(Cl)cc1C=Nc1ccc(N2CCOCC2)cc1 | 21.4 | 27.2 | -11.0 | 12.9 | -3.4 | 36.1 | x | x
O=C(Nc1ccc(N2CCN(c3ncccc3C(F)(F)F)CC2)nc1)c1cccs1 | 34.8 | 37.0 | 16.4 | 44.5* | 1.8 | 67.1* | 53.0* | 81.9*
O=C(N/N=C/c1cc(Br)cc(Cl)c1O)c1ccc2c(c1)OCO2 | 9.1 | -3.2 | x | 43.5* | 0.4 | 57.1* | 31.4* | 56.6*
Nc1nc(SCC(=O)O)[nH]c(=O)c1NC(=O)c1ccccc1F | 20.4 | -5.2 | 15.8 | 7.4 | 0.6 | 9.7 | x | x
O=S(=O)(Cc1ccccc1)Nn1cnnc1 | 18.2 | 10.7 | 28.6 | 8.8 | 5.9 | 2.6 | x | x
CNCc1ccccc1Sc1cccc(O)c1 | 20.7 | -3.1 | 34.0 | 6.4 | -2.7 | 8.6 | x | x
Cc1cccc(-c2nc(Nc3cccc(O)c3)c3ccccc3n2)c1 | 37.7 | 6.1 | 20.9 | 52.5* | 2.5 | 77.9* | 50.5* | 24.2
O=C(Nc1nccs1)c1ccc2c(=O)n3c(nc2c1)CCCCC3 | 36.0 | 6.3 | 35.9 | 49.4* | -1.2 | 52.4* | 43.6* | 66.5*
O=C(Nc1nccs1)c1ccc2ccccc2c1 | 46.6 | -27.5 | 13.9 | 46.4* | 0.1 | 53.6* | 51.5* | 62.8*
CCOc1ccc(C2=NNC(c3cccs3)=Nc3ccc(OCC)cc32)cc1 | 47.7 | 28.9 | -8.7 | 51.8* | x | 55.0* | 44.0* | 68.2*
O=c1c(Cl)c(NCc2ccccc2Cl)cnn1C12CC3CC(CC(C3)C1)C2 | 37.4 | 6.2 | 25.6 | 41.5* | -1.2 | 52.0* | 27.4 | 55.2*
COc1ccc(CN(Cc2ccccn2)S(=O)(=O)c2ccc(-n3cnnn3)c(OC)c2)cc1 | 5.6 | 14.5 | -13.0 | 4.3 | -4.2 | 14.9 | x | x
CC(OC(=O)/C=C/c1ccc2ccccc2n1)C(=O)N(C)c1ccccc1 (configuration not stated) | 26.7 | 34.8 | x | 42.9* | 1.2 | 52.4* | 42.0* | 53.3*
CCc1c(C2(O)CCCCC2)[nH]c2cc(C(F)(F)F)ccc12 | 13.4 | 36.2 | 4.5 | 50.8* | 1.2 | 67.1* | 61.3* | -14.2
CCN(Cc1ccccc1)C(c1ccc(C)cc1)c1nnnn1C(C)(C)CC (configuration not stated) | -4.2 | 18.8 | 2.6 | 21.6 | 5.8 | 35.2 | x | x
COc1cccc(COC(=O)CSCC(=O)Nc2cccc(C)c2)c1OC | 27.9 | 14.9 | x | -7.1 | -1.2 | 31.1 | x | x
